According to ChEMBL document CHEMBL1157539, “Thousands of chemical starting points for antimalarial lead identification” (Nature, 2010):

Each compound was assayed on Plasmodium falciparum (assay: GSK_TCMDC: Inhibition of Plasmodium falciparum Dd2 in whole red blood cells, using parasite LDH activity as an index of growth. Test compounds present at 2uM).
Format: functional
Work on `O=C(CCc1c[nH]cn1)Nc1ccc(-c2ccc(-c3nc4cc(F)ccc4[nH]3)cc2)cc1` yielded an Inhibition of 58%.
In the case of `COc1ccccc1C1CCN(C2CCC(NC(=O)/C=C/c3ccc(F)c(F)c3)CC2)CC1` (stereo unspecified), the Inhibition is reported as 9%.
In the case of `Cc1cccc2[nH]cc(C3CCN(CCC4CCN(C(=O)/C=C/c5ccc(Cl)c(Cl)c5)CC4)CC3)c12`, the Inhibition is reported as 8%.
With `COC(=O)[C@@H](NC(=O)[C@@H](Nc1ccc(C#N)c2ccccc12)C(C)(C)C)c1ccc(O)cc1` the Inhibition was 74%.
`CC(C)N1CCN(C(CN2CCN(CCCOc3cccc(-c4ccccc4)c3)CC2)c2ccc(F)cc2)CC1.Cl` (stereo unspecified) showed an Inhibition of 99%.
`Cn1cnc2c(SCc3ccc(OCc4ccccc4)cc3)ncnc21` gave an Inhibition of 87%.
`O=C(c1cccc(-c2cccc(-c3nc4cc(C(F)(F)F)ccc4[nH]3)c2)c1)N1CCCCC1CN1CCC(O)C1` (stereo unspecified) gave an Inhibition of 100%.
Compound `COc1ccc2nccc(N/N=C/c3cccc([N+](=O)[O-])c3)c2c1` has an Inhibition of 98%.

These compounds were tested on HepG2 (assay: GSK_TCMDC: Percent inhibition of human HepG2 cell line. Test compounds present at 10uM.).
Format: functional
`COc1ccc(-c2ccc(S(=O)(=O)Nc3cc4c(cc3OC(C)C)CCN(C)CC4)cc2)cc1.Cl` showed an Inhibition of 16%.
With `CN(C(=O)Nc1ccc(C(F)(F)F)cc1)C1CCN(CCCCCNC(=O)/C=C/c2ccc(Cl)c(Cl)c2)CC1` the Inhibition was 57%.
`CN(C)c1ccc(-c2ccc(C(=O)NC3CCN(Cc4ccccc4F)CC3)s2)cc1.O=C(O)C(F)(F)F` showed an Inhibition of 30%.
`Cc1ccccc1C1CCN(c2ncc(C(=O)NC3CC3)cc2Cl)CC1.O=C(O)C(F)(F)F` gave an Inhibition of 22%.
For `COc1cc2ccccc2cc1OCCCN1CCN(CC(c2ccc(F)cc2)N2CCN(C(C)C)CC2)CC1.Cl` (stereo unspecified), the Inhibition was 72%.
With `COc1cc(F)c2ncc(F)c(CCN3C[C@H](CNCc4ccc5c(n4)NC(=O)CS5)[C@H](O)C3)c2c1.Cl` the Inhibition was 10%.
In the case of `CCCCOc1ccc(-n2c(Nc3ccccc3)nc3cc(S(N)(=O)=O)ccc32)cc1`, the Inhibition is reported as 0%.
`O=C(Nc1ccc(-c2cccc(-c3nc4cc(C(F)(F)F)ccc4[nH]3)c2)cc1)Nc1ccc(F)c(F)c1F` was tested, and the Inhibition was 58%.
For `CCS(=O)(=O)c1ccc(-c2cnc3[nH]cc(-c4ccc(N)cc4)c3c2)cc1`, the Inhibition was 24%.
`CCC(C)(C)c1ccc(OCCCC(=O)Nc2ccc(Cl)c([N+](=O)[O-])c2)c(C(C)(C)CC)c1` gave an Inhibition of 0%.
`CC(C)(C)C1CC(=O)CC2C(=O)N(c3ccc(Br)cc3)C(=O)C21` (stereo unspecified) was tested, and the Inhibition was 0%.
In the case of `CC(=O)Nc1ccc(C(=O)Nc2cccc(-c3ccc(-c4nc5ccccc5[nH]4)s3)c2)cn1`, the Inhibition is reported as 9%.
Work on `COc1ccc(CCNCCCCCCNCCCc2ccc(Cl)cc2)cc1OC.Cl` yielded an Inhibition of 36%.
With `Clc1ccc(Nc2nc3ccc(Cl)cc3nc2Nc2ccc(Cl)cc2)cc1` the Inhibition was 79%.
In the case of `Cc1cc2ccc(/C=C/C(=O)NC3CCC(CCN4CCc5ccc(C#N)cc5CC4)CC3)cc2[nH]1.Cl` (stereo unspecified), the Inhibition is reported as 19%.
`O=C(Nc1cc(Cl)cc(Cl)c1)c1cc(Cl)c(=O)n(Cc2ccc(Cl)cc2)c1` gave an Inhibition of 7%.
With `COc1ccc(C=NN=c2cc(C)[nH]c3ccc(C)cc23)c2ccccc12.Cl` the Inhibition was 28%.
Compound `N#Cc1ccc(-c2nc(CO)c(C(=O)NCCCCN3CCC(c4ccc5c(c4OCC(N)=O)CCCC5)CC3)s2)cc1` has an Inhibition of 9%.
`CN(C)CCOc1cccc(NC(=O)Nc2ccc(-c3ccccc3)cc2)c1.O=C(O)C(F)(F)F` gave an Inhibition of 11%.
`CCN(CC)CCN(Cc1ccc(-c2ccc(C(F)(F)F)cc2)cc1)C(=O)Cn1c(SCc2ccc(F)c(F)c2F)nc(=O)c2c1CCC2.O=C(O)C(O)C(O)C(=O)O` gave an Inhibition of 100%.
With `O=C(Nc1ccccc1)c1nn(CCCN2CCC(N3CCCC3)CC2)cc1-c1ccc(Cl)c(Cl)c1` the Inhibition was 31%.
With `CN(C)CCCNc1ncnc2c1[nH]c1ccc(Br)cc12` the Inhibition was 3%.
For `Cc1cc(OCC2CCN(c3ccc(C(=O)NC4CC4)cn3)CC2)ccc1F`, the Inhibition was 6%.
`CCN(CC)CCNc1ccc(Nc2ccnc3cc4ccccc4cc23)cc1` gave an Inhibition of 36%.
`NC(=O)c1cccc(C(=O)Nc2cccc(-c3cccc(-c4nc5cc(F)ccc5[nH]4)c3)c2)c1` gave an Inhibition of 47%.
`O=C(Nc1cccc(-c2cccc(-c3nc4cc(C(F)(F)F)ccc4[nH]3)c2)c1)c1ccncc1` showed an Inhibition of 52%.
`Cc1cccc2nc(-c3cccc(-c4cccc(NC(=O)c5cnccc5C(F)(F)F)c4)c3)[nH]c12` showed an Inhibition of 7%.
`CCCCCCN1CCN(Cc2cccc(NC(=O)c3cc4ccccc4s3)c2)CC1.O=C(O)C(F)(F)F` was tested, and the Inhibition was 20%.
